PubChem BioAssay AID1159580 (chemical genetic matrix, 2015)
Among all 5,500 compounds or so, about 2,000 (36%) were called active. About 18% were inconclusive and are not listed. No stated cut-off is given here; in the data, active means normalized growth mostly below about 0.91 (no sharp cut-off); inconclusive means no clear call, values can overlap the other calls; inactive means mostly above about 0.92. Some of the results follow.

Assay: chemical genetic growth profiling, strain panel (AID 1159580);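 further: tested at 20 µM; growth read once vehicle control cultures reached saturation at 30 °C; 1 = growth at the plate median or of vehicle wells; lower values mean less growth of the strain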
Conditions: S. cerevisiae deletion strains, growth OD

Measured: normalized growth

Oc1ccccc1O
inactive: locus YAL013W, strain DEP1, active compounds read low 0.966 | locus YAL040C, strain CLN3, active compounds read low 0.983 | locus YCL061C, strain MRC1 (second series), active compounds read low 0.971 | locus YER002W, strain NOP16, active compounds read low 1 | locus YGR229C, strain SMI1, active compounds read low 0.904 | locus YNL153C, strain GIM3, active compounds read low 1.03 | locus YNL175C, strain NOP13, active compounds read low 1.02 | locus YNL197C, strain WHI3, active compounds read low 1.02 | locus YNL224C, strain SQS1, active compounds read low 0.999 | locus YOR083W, strain WHI5 (second series), active compounds read low 1.03
